Compound activity: PubChem, Broad Institute
An excerpt weighted towards active compounds, which were near 6.7% of everything screened.
Pf Dd2 inh: P. falciparum Dd2 growth inhibition. SYBR Green, 72 h; stronger effect = lower value. activity change, % at 10 µM. 2.3% of 94,000 active. AID 1159554; in the data active = activity change below about -80%; inconclusive = no clear call, values can overlap the other calls
T cruzi growth-1: T. cruzi proliferation inhibition | T. cruzi beta-gal in NIH3T3, GalScreen luminescence, 90 h | 5.9% of 77,000 active | AID 624255 | inhibition, % at 8.34 µM;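 active = mean inhibition above about 93%, with at least 55% of replicates each passing it, limit read from the data, passing the limit was not always enough; inconclusive = only one of those two conditions holds; inactive = neither condition holds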
C diff HTS: inhibitors of Clostridium difficile growth; Clostridium difficile clinical isolate growth, OD600, 24 h; stronger effect = lower value; growth activity, negative = inhibition, % at 16 µg/mL (by protocol); 0.25% of 86,000 active;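 active = mean growth activity at or below -80% and every replicate also at or below -80%; inconclusive = mean at or below -80% but some replicate above -80%; inactive = mean growth activity above -80%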;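 also: 0% = DMSO wells and -100% = levofloxacin 16 µg/mL wells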
T cruzi growth-2: inhibitors of T. cruzi proliferation. inhibition, % at 8.35 µM. shares compounds with T cruzi growth-1. AID 651739. T. cruzi beta-gal in NIH3T3, GalScreen luminescence, 90 h. 72% of 5,600 active;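 active = mean replicate inhibition above about 95% and at least 55% of replicates individually reaching it, limit read from the data; inconclusive = only one of the two criteria is met; inactive = neither criterion is met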
T cruzi growth-3: blocks T. cruzi growth in NIH3T3 host cells. 21% of 5,600 active. inhibition, % at 2.09 µM. T. cruzi beta-gal in NIH3T3, GalScreen luminescence, 90 h. shares compounds with T cruzi growth-1. AID 651740;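 active = mean inhibition above about 95%, with at least 55% of replicates also reaching it, limit read from the data; inconclusive = meets just one of the two conditions; inactive = meets neither condition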;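 also: plate controls were neutral control median for no effect and positive control median for full effect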
3T3 cytotox: cytotoxicity in mouse NIH/3T3 fibroblasts; cytotoxicity (signal decrease), % at 8.35 µM; AID 651742; NIH/3T3 viability, CellTiter-Glo ATP luminescence, 90 h; shares compounds with T cruzi growth-1; 14% of 5,600 active;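 active = mean signal decrease across replicates above about 35% based on untreated-well scatter, with enough replicates individually passing, limit read from the data; inconclusive = no rule stated though some were filed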;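 also: 0% = median of neutral control wells and 100% = median of positive control wells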
NIH3T3 tox 2: cytotoxicity in mouse NIH/3T3 fibroblasts. 56% of 5,600 active. shares compounds with T cruzi growth-1. inhibition, % at 24.9 µM. NIH/3T3 viability, CellTiter-Glo ATP luminescence, 90 h;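 active = mean loss of cell viability signal at or above a set limit, and enough replicates individually reaching it; inconclusive = meets only the mean limit or only the replicate share; inactive = meets neither condition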;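 also: 0% = median of neutral control wells and 100% = median of positive control wells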
Starred values were filed as active, the others as inactive; u = inconclusive; x = not tested or not shown.

SMILES	Pf Dd2 inh	T cruzi growth-1	C diff HTS	T cruzi growth-2	T cruzi growth-3	3T3 cytotox	NIH3T3 tox 2
COc1ccc(C(=O)Nc2ccc3c(c2)C(=O)N(C)C[C@H](OC)[C@@H](C)CN(C)[C@@H](C)CO3)cc1	8.9	-18.4	-2.1	x	x	x	x
Cc1noc(C)c1S(=O)(=O)N(C)C[C@@H]1OCc2ccccc2-c2c(n(C)c3ccccc23)C(=O)N([C@@H](C)CO)C[C@H]1C	17.2	11.4	9.8	x	x	x	x
C[C@H](CO)N1C[C@H](C)[C@H](CN(C)Cc2ccc(C(F)(F)F)cc2)OCCCC[C@H](C)Oc2ccc(NC(=O)C3CCCCC3)cc2C1=O	-12.7	98.9*	29.7	u	111.5*	-22.6	54.9*
COCC(=O)N(C)C[C@H]1Oc2ncc(C#Cc3cccnc3)cc2C(=O)N([C@H](C)CO)C[C@H]1C	-18.5	43.2	2.7	x	x	x	x
O=C(O)C[C@H]1CC[C@@H](NC(=O)c2ccccc2F)[C@@H](CO)O1	-2.0	x	0.3	x	x	x	x
CCC(=O)N1[C@@H]2Cn3c(ccc(C4=CCCC4)c3=O)[C@H]1[C@@H](C(=O)NCC1CCCCC1)[C@@H]2CO	1.7	21.4	1.0	x	x	x	x
CC(=O)N(C)C[C@H]1Oc2cc(C#CC3CCCCC3)ccc2S(=O)(=O)N([C@H](C)CO)C[C@@H]1C	-44.2	u	2.9	103.5*	78.3	42.0*	u
COc1ccc(-c2ccc3n(c2=O)C[C@H]2[C@H](CO)[C@@H](C(=O)N(C)C)[C@@H]3N2Cc2cccnc2)cc1	20.6	8.9	-2.3	x	x	x	x
O=C(C1CCCC1)N1CCCCN2[C@@H](CO)[C@H](c3ccc(C#CC4CC4)cc3)[C@@H]2C1	-2.4	121.3*	30.0	110.4*	65.3	40.2*	81.9*
O=C(C[C@H]1CC[C@H]2[C@@H](COC[C@@H](O)CN2S(=O)(=O)c2cccc(Cl)c2)O1)NCCCN1CCOCC1	19.0	x	14.5	x	x	x	x
C[C@@H]1CCCCO[C@H](CN(C)C(=O)Cc2ccccc2)[C@@H](C)CN([C@@H](C)CO)C(=O)c2cc(NC(=O)Nc3ccc4c(c3)OCO4)ccc2O1	-83.8*	u	4.4	108.8*	29.7	-8.3	-2.7
Cc1ccc(S(=O)(=O)N(C)C[C@@H]2OCCCC[C@H](C)Oc3ccc(N(C)C)cc3C(=O)N([C@@H](C)CO)C[C@H]2C)cc1	-78.7	u	-0.3	77.0	29.8	-13.2	-20.4
Cc1noc(C)c1NC(=O)Nc1ccc2c(c1)C(=O)N([C@H](C)CO)C[C@H](C)[C@H](CN(C)C(=O)Nc1ccc(F)cc1)OCCCC[C@@H](C)O2	17.2	-4.3	1.3	x	x	x	x
C[C@H](CO)N1C[C@H](C)[C@H](CN(C)C(=O)Nc2ccc(F)cc2)Oc2c(NC(=O)Nc3cccc4ccccc34)cccc2C1=O	-76.6	u	-5.7	109.3*	94.3	36.8*	94.8*
O=C(Nc1ccccc1)N1C[C@@H]2N[C@H](C1)C2c1ccc(-c2cccnc2)cc1 (stereo partly specified)	-9.0	x	-5.0	x	x	x	x
CS(=O)(=O)Nc1ccc2c(c1)[C@H]1C[C@H](CC(=O)NCc3ccccc3)O[C@@H](CO)[C@H]1O2	28.4	8.3	x	x	x	x	x
Cc1ccccc1-c1ccccc1[C@@H]1[C@@H](C#N)N(C(=O)c2ccccc2)[C@H]1CO	-8.9	x	-1.6	x	x	x	x
O=C(C1CCCCC1)N1CC(=O)N2[C@H](C1)[C@@H](c1ccc(C#CCc3ccccc3)cc1)[C@@H]2CO	-66.1	x	0.0	x	x	x	x
C[C@H]1CN([C@@H](C)CO)C(=O)Cc2cc(NC(=O)Nc3cccc4ccccc34)ccc2O[C@@H]1CN(C)CC1CC1	-61.7	12.2	-3.1	x	x	x	x
COc1ccc(CN(C)C[C@@H]2OCCCC[C@@H](C)Oc3ccc(NC(=O)Nc4ccc(F)cc4)cc3C(=O)N([C@H](C)CO)C[C@@H]2C)cc1	-10.2	46.7	3.6	x	x	x	x
C[C@@H]1CCCCO[C@@H](CN(C)Cc2ccccc2)[C@H](C)CN([C@H](C)CO)C(=O)c2cc(NC(=O)Nc3ccccc3)ccc2O1	-76.2	103.0*	x	105.9*	70.4	7.9	104.8*
Cn1cnc(S(=O)(=O)N2CC[C@@H]3[C@H](CO)Nc4ccc(-c5ccc(F)cc5)cc4[C@@H]32)c1	-11.7	51.3	-5.6	x	x	x	x
COCC#Cc1ccc([C@@H]2[C@H]3CN(Cc4cncnc4)CCCCN3[C@H]2CO)cc1	-20.8	67.7	-3.2	x	x	x	x
C[C@H]1CCCCO[C@@H](CN(C)C(=O)Cc2ccccc2)[C@@H](C)CN([C@@H](C)CO)C(=O)c2cc(NS(=O)(=O)c3ccc(Cl)cc3)ccc2O1	-64.6	101.1*	5.5	109.4*	80.0	-23.2	17.4
COc1ccc(NC(=O)Nc2ccc3c(c2)C(=O)N([C@H](C)CO)C[C@H](C)[C@@H](CN(C)Cc2ccc4c(c2)OCO4)OCCCC[C@H](C)O3)cc1	-62.0	u	16.8	105.0*	57.0	23.4	29.8
SMILES	Pf Dd2 inh	T cruzi growth-1	C diff HTS	T cruzi growth-2	T cruzi growth-3	3T3 cytotox	NIH3T3 tox 2
COc1ccc(NC(=O)N2C[C@H]3[C@@H](c4ccccc42)[C@H](CO)N3C(=O)C2CC2)cc1	-3.1	3.9	-6.0	x	x	x	x
C[C@H]1CCCCO[C@@H](CN(C)Cc2ccc(C(F)(F)F)cc2)[C@@H](C)CN([C@@H](C)CO)C(=O)c2cc(NC(=O)C3CCCCC3)ccc2O1	-51.9	u	-5.2	98.3*	95.0	23.4	25.8*
O=C(c1ccc(F)cc1)N1CC(=O)N2[C@H](C1)[C@H](c1ccc(C#Cc3ccc(F)cc3)cc1)[C@@H]2CO	-13.1	x	-0.7	x	x	x	x
CN(C)C(=O)c1cccc(-c2ccc3c(c2)[C@H]2[C@H](CCN2C(=O)C2CC2)[C@H](CO)N3)c1	-7.4	99.1*	-2.9	105.2*	70.6	-18.7	-6.4
O=C(C1CCCC1)N1CC(=O)N2[C@@H](CO)[C@H](c3ccc(-c4cccnc4)cc3)[C@@H]2C1	9.3	x	-8.5	x	x	x	x
CO[C@H]1CN(C)C(=O)c2cc(C#N)ccc2OCC[C@@H]2CC[C@@H](OC)[C@H](CN(C)C(=O)[C@@H]1C)O2	x	27.1	-2.0	x	x	x	x
C[C@@H]1CN([C@H](C)CO)C(=O)c2cccc(NC(=O)Nc3ccc(C(F)(F)F)cc3)c2O[C@@H]1CN(C)C(=O)Nc1cccc2ccccc12	-43.1	93.4	-7.8	x	x	x	x
C/C=C/c1ccc([C@@H]2[C@@H](CO)N(C(=O)C3CC3)[C@H]2CN(C)C(=O)CN(C)C)cc1	-25.9	-18.6	-4.1	x	x	x	x
COCC#Cc1ccc([C@H]2[C@@H](CO)N3CCCCN(Cc4cncnc4)C[C@H]23)cc1	28.0	108.8*	-1.4	111.6*	56.0	17.3	15.2
